Most compounds without a hit are left out; they make up all but 4.5% or so of the library.
Mdm2-MdmX inh = inhibitors of human Mdm2/MdmX interaction. O15151+Q00987. SaOS-2 split-luciferase Mdm2/MdmX complementation, luminescence. inhibition, % at 8 µM. hit rate 3% among 330,000;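 active = inhibition of at least 50% at 8 µM in the primary screen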
CSC inhib = cancer stem cell inhibition | inhibition, % at 7.5 µM | hit rate 1.1% among 300,000 | cancer stem cell-like cells viability, luminescence | AID 2717; in the data active = inhibition above about 75%; tested in HMLE shEcad cells
697 NFkB inh = lowers PMA/ionomycin-induced NF-kB signal in 697 B cells; 697 B-cell NF-kB luciferase reporter, 16 h; inhibition, % at 4 µM; hit rate 0.33% among 330,000; AID 435022; in the data active = inhibition above about 35%
Jurkat NFkB inh = inhibitors of the PMA/ionomycin-induced NF-kB reporter in Jurkat cells; AID 435003; inhibition, % at 4 µM; PMA/ionomycin-induced NF-kB luciferase reporter, luminescence; hit rate 0.53% among 330,000; in the data active = inhibition above about 50%
Gli-Sufu block = antagonists of Gli-Sufu signaling; Sufu-KO-LIGHT fibroblasts, Gli luciferase reporter luminescence; inhibition, % at 5 µM; hit rate 0.74% among 340,000;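 active = inhibition above about 55%, limit read from the data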
Beta cell apopt = blocks beta cell apoptosis. hit rate 0.8% among 300,000. INS-1E cytokine-induced death, ATP luminescence, 48 h; percent of positive-control rescue, neutral wells zero. protection from apoptosis, % (concentration not given with the values);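 active = Every replicate reaches about 75%, or at least half do and their mean reaches it too, limit read from the data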;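 note: higher means more ATP so stronger rescue from cytokine killing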
Each line names hits and unclear results; the compound was inactive in the other large screens.

CCOC(=O)Nc1ccc(C(=O)/C=C/c2ccccc2)cc1	none
COc1cccc(CCNC(=O)CC2C(=O)NCCN2Cc2ccc(C)o2)c1 (centres undefined)	none
Cc1ccc(C(=O)NCCc2nnc3ccc(NCCCN4CCOCC4)nn23)cc1	none
COc1ccccc1NC(=S)NN=C(C)c1ccccn1	Gli-Sufu block 85.0 (no result: Mdm2-MdmX inh, CSC inhib, 697 NFkB inh, Jurkat NFkB inh, Beta cell apopt)
CC(C)C1C(c2ccccc2)N(C)C(c2ccccc2)CC1(O)c1ccccc1 (centres undefined)	CSC inhib 131
Cc1ccc(-c2cc(C(=O)NCc3cccnc3)no2)cc1	none
c1ccc(CN2CCN(c3ncnc4c3[nH]c3ccccc34)CC2)cc1	Gli-Sufu block 61.6 (no result: CSC inhib)
c1csc(CNc2ncnc3sccc23)c1	Beta cell apopt 79.9
CCCCCCSc1cccc(-c2nc3ccc(Cl)cn3c2NCc2ccccc2)c1	CSC inhib 75.9
CC(=NNC(=S)Nc1cccc(C)c1)c1ccccn1	Gli-Sufu block 82.0 (no result: Mdm2-MdmX inh, CSC inhib, 697 NFkB inh, Jurkat NFkB inh, Beta cell apopt)
COc1cccc(-c2sc3ccc(OC)cc3c2-c2ccc(OCCN3CCOCC3)cc2)c1	CSC inhib 104.0
CCOc1ccc(OCc2ccc(C(=O)NN)o2)cc1	none
O=C(COC(=O)C1CCN(C(=O)c2ccc(Cl)cc2)CC1)Nc1ccccc1F	none
NC(=S)n1[nH]c(-c2ccc([N+](=O)[O-])cc2)c(N=Nc2ccc(Cl)cc2)c1=O	Gli-Sufu block 59.8 (no result: Mdm2-MdmX inh, CSC inhib, 697 NFkB inh, Jurkat NFkB inh, Beta cell apopt)
CCc1ccc2oc(C(=O)NCC(c3ccc(OC)cc3)N3CCCCC3)c(C)c2c1 (centres undefined)	CSC inhib 85
CN1CCN(CCCNC(=O)c2ccc(/C=C3\Sc4ccccc4N(Cc4ccccc4F)C3=O)cc2)CC1	none (no result: Mdm2-MdmX inh, CSC inhib, 697 NFkB inh, Jurkat NFkB inh, Beta cell apopt)
CCC(=O)Nc1sc2c(c1C#N)CCC2	none
O=C(Nc1ccc(Cl)c(Cl)c1)Nc1nccs1	CSC inhib 95
Cc1csc(N/N=C/c2ccccn2)n1	CSC inhib 83.4
Cc1cc(C)nc(N2CCCC(C(=O)NC(C)C)C2)n1 (centres undefined)	none
O=C(Nc1ccc2c(c1)OCO2)c1cc(-c2cccc(O)c2)on1	CSC inhib 100
CC1=NN(c2ccc(C)cc2)C(=O)/C1=C\C=C\c1ccccc1	CSC inhib 78
COc1ccc(NC(=S)N2CCN(S(=O)(=O)c3ccccc3)CC2)cc1	none
Cc1ccc2nc(-c3ccc(NS(=O)(=O)c4ccc(F)c(F)c4)cc3)sc2c1	CSC inhib 103 (no result: Mdm2-MdmX inh, 697 NFkB inh, Jurkat NFkB inh)
COC1=C(Nc2ccccc2)C(=O)c2ccccc2C1=O	Beta cell apopt 95 (no result: CSC inhib)
CC(C)CCCCCCNC(=S)Nc1ccc(S(=O)(=O)N2CCOCC2)cc1	CSC inhib 90.7, Beta cell apopt 97.7
COC(=O)[C@H](CCSC)NC(=O)Cn1cnc2c(NCc3ccccc3)ncnc21	none (no result: CSC inhib, Jurkat NFkB inh, Beta cell apopt)
CC1=CC(C)C(/C=N/N=C(N)N)C(C)C1 (centres undefined)	none (no result: Beta cell apopt)
O=C(c1ccc2c3n(nc2c1)-c1ccccc1CO3)N1CCOCC1	CSC inhib 98.0 (no result: Beta cell apopt)
Cc1[nH]c2ccccc2c1CN1CCC(Cc2ccccc2)CC1	Beta cell apopt 103.7
O=C(CC1NCCc2ccccc21)Nc1ccc(Oc2ccccc2)cc1 (centres undefined)	CSC inhib 95 (no result: Beta cell apopt)
CCc1cccc(C)c1NC(=O)Nc1c(Br)cnn1C	none (no result: CSC inhib, Beta cell apopt)
C[n+]1c(-c2ccccc2)cc2c(=Cc3ccc([N+](=O)[O-])cc3)c3ccccc3n21	none (no result: Mdm2-MdmX inh, CSC inhib, 697 NFkB inh, Jurkat NFkB inh, Beta cell apopt)
CCCCn1c(N)c(N(CC(C)C)C(=O)CSCc2cccc(C)c2)c(=O)[nH]c1=O	none (no result: Beta cell apopt)
CCOc1cc(/C=N/O)cc(Br)c1OCc1ccc(Cl)cc1	CSC inhib 117
CCCCCCSc1ccc([C@@H]2[C@@H]3C(=O)N(C)C(=O)[C@@H]3[C@]3(C(=O)OC)CCCCN23)cc1OC	CSC inhib 105.4
O=[N+]([O-])c1cc(-c2csc(NCCc3nc4cc(C(F)(F)F)ccc4n3CCCO)n2)ccc1Cl	none
CCCN1CCc2c(sc(NC(=O)c3ccc(S(=O)(=O)N(C)c4ccccc4)cc3)c2C(=O)NC)C1	CSC inhib 78
CSCC[C@H](NC(=O)[C@@H]1Cc2ccccc2CN1)C(=O)Nc1ccc2c(c1)OCCO2	none
Cc1ccc(N2CC(C(=O)Nc3ccc4c(c3)OCO4)CC2=O)cc1C (centres undefined)	none
CCOC(=O)c1sc(NC(=O)C2CC2)cc1C	none (no result: Beta cell apopt)
COc1ccc(CN(C)c2ncnc3sccc23)c(OC)c1OC	CSC inhib 77
O=C(CSc1nnc(Nc2ccccc2)s1)NCC1CCCO1 (centres undefined)	none
O=S(=O)(NCC1(N2CCOCC2)CCCCC1)c1ccc(Cl)cc1C(F)(F)F	none (no result: CSC inhib)
CCCOc1ccc(/C=N/NC(=S)Nc2ccccc2[N+](=O)[O-])c(O)c1	CSC inhib 89, Gli-Sufu block 82, Beta cell apopt 108 (no result: Mdm2-MdmX inh, 697 NFkB inh, Jurkat NFkB inh)
Cc1oc2c(c1C(=O)N1CCC(C)CC1)C(=O)c1ccccc1C2=O	CSC inhib inconclusive, Beta cell apopt 109.8
OCCCn1c(CCNc2nc(-c3ccc(Cl)cc3)cs2)nc2cc(C(F)(F)F)ccc21	CSC inhib 78
C=CCNC(=S)Nc1sc2c(c1C(=O)OCC)CCN(C(=O)OCC)C2	none
O=[N+]([O-])c1ccccc1CNCCCCCO	none
COc1cccc(-c2sc3ccc(OC)cc3c2C#CC2(O)CCCCC2)c1	CSC inhib 104.9
CC1=[N+](C)c2c(ccc3cccnc23)C1(C)C	Gli-Sufu block 87.1 (no result: Mdm2-MdmX inh, CSC inhib, 697 NFkB inh, Jurkat NFkB inh, Beta cell apopt)
Clc1ccc(CO/N=C/c2c(-c3ccccc3)nc3n2CCS3)c(Cl)c1	CSC inhib 77.7
COc1cc(CN2CCc3ccccc3C2)ccc1O	Beta cell apopt 142
CC(C)(C)n1nc2c(c1NC(=O)Cc1ccc([N+](=O)[O-])cc1)CS(=O)(=O)C2	none
Cc1ccc(C)c(S(=O)(=O)Nc2ccc(O)c3ccccc23)c1	Beta cell apopt 99
O=C1C(Cl)=C(Nc2ccccc2)C(=O)c2ccccc21	CSC inhib 112 (no result: Mdm2-MdmX inh, 697 NFkB inh, Jurkat NFkB inh)
Cc1ccc(-n2ncc3c2CC(C)(C)CC3NC(=O)c2c(C)noc2C)cc1 (centres undefined)	none
C[n+]1c(-c2ccccc2)cc2c(=Cc3ccccc3)c3ccccc3n21	Gli-Sufu block 77 (no result: Mdm2-MdmX inh, CSC inhib, 697 NFkB inh, Jurkat NFkB inh, Beta cell apopt)
c1ccc(N2CCN(Cc3nc4ccccc4[nH]3)CC2)nc1	none
CN1CCN(c2ccc(S(=O)(=O)N3CCCCC3)cc2NC(=O)/C=C/c2ccc(Cl)c([N+](=O)[O-])c2)CC1	CSC inhib 98.4 (no result: Beta cell apopt)
NNc1nc(-c2ccccc2Cl)nc2sc3c(c12)CCCC3	CSC inhib 76
OCCNCc1ccc(OCc2ccc(Cl)cc2Cl)cc1	none
CCCCCOc1ccc(Br)cc1CSC(=N)N	Gli-Sufu block 66 (no result: Mdm2-MdmX inh, CSC inhib, 697 NFkB inh, Jurkat NFkB inh, Beta cell apopt)
CSc1ccc(S(=O)(=O)Nc2ccc(N3CCOCC3)c(Cl)c2)cc1	Beta cell apopt 103.9

Screens from PubChem.
